Assay outcomes deposited in PubChem BioAssay by National Center for Advancing Translational Sciences (NCATS).
L3MBTL1 inh = blocks human L3MBTL1. Q9Y468. AlphaScreen L3MBTL1–H3K9me1 peptide binding. Potency, µM (highest dose often 57.1 µM), actives largely listed as inhibitors. 0.66% of 230,000 active. AID 485360; further: nearly all actives have a fitted effect of over 60% in size
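L3MBTL1 (50 nM) pre-complexed 30 min with biotinylated H3(1-15)K9me1 peptide (75 nM), then compounds added for 30 min at room temperature; AlphaScreen streptavidin donor/nickel chelate acceptor beads (10 ug/mL final) read after 30 min dark incubation.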
G9a inh = G9a (human) methyltransferase inhibition; Q96KQ7; G9a H3K9 monomethylation, AlphaScreen, 2 h; Potency, µM (series often up to 102 µM), usual class: inhibitors; 8.8% of 350,000 active; further: nearly all actives have a fitted effect of over 75% in size
Target sequence (Q96KQ7 913-1193 limits assumed): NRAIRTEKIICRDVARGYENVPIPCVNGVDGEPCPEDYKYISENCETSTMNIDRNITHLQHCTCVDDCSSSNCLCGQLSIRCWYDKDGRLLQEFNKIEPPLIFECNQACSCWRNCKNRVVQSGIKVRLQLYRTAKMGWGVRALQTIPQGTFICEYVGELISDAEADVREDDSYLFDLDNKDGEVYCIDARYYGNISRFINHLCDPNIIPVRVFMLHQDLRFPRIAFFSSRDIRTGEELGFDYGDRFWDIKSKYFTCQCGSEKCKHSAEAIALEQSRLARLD
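Step 1: enzyme (final 20 nM) with compound, 15 min RT. Step 2: substrate peptide 500 nM and SAM 20 uM, 2 h RT. Step 3: anti-H3K9me1 antibody and AlphaScreen beads, 10 min, then plate read.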
BAZ2B block = blocks human BAZ2B | AlphaScreen BAZ2B-H3K14Ac peptide displacement | Q9UIF8 | Potency, µM (doses to about 114 µM), actives largely listed as inhibitors | 4.4% of 360,000 active; further: nearly all actives have a fitted effect of over 60% in size
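In this displacement format the biotinylated H3(5-23) peptide acetylated at Lys14 serves as ligand at 50 nM, with BAZ2B at 50 nM in PBS pH 7.4 containing 0.01% Tween-20. Donor and acceptor beads are 10 ug/mL final.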
JMJD2A Tudor inh = inhibitors of human JMJD2A Tudor domain | O75164 | AlphaScreen JMJD2A-Tudor / H3K4me3 peptide binding | Potency, µM (top dose mostly 114 µM), hits mostly inhibitors | 4.4% of 390,000 active | AID 504339; further: nearly all actives have a fitted effect of over 50% in size
Sfp inh = blocks B. subtilis Sfp PPTase activity | Q9F4F7 | Biochemical Sfp PPTase activity, qHTS | Potency, µM, hits mostly inhibitors | 3.5% of 310,000 active | AID 1490;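 further: the enzyme is Sfp with the accession as filed and its product quenches rhodamine fluorescence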
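Sfp 15 nM + cpd, 15 min RT; start w/ rhodamine-CoA 5 uM, BHQ-2-YbbR 12.5 uM (final); 50 mM Hepes pH 7.6, 10 mM MgCl2, 0.01% NP-40, 0.01% BSA; read 525/598 nm at 0 and 30 min.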
HP1b binding inh = inhibitors of HP1-beta chromodomain binding to methylated histone tails; P83916; AlphaScreen HP1-beta / biotin-H3K9me3 peptide binding; Potency, µM (doses to about 114 µM), hits mostly inhibitors; 0.56% of 390,000 active; AID 540317; further: nearly all actives have a fitted effect of over 70% in size
Target sequence (P83916 whole entry, looked up): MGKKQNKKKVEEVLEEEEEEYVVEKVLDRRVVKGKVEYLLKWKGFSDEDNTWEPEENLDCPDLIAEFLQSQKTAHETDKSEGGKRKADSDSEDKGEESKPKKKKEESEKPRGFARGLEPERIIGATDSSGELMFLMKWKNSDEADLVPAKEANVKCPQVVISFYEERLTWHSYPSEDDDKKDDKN
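HP1-beta protein (50 nM final) preincubated 30 min at room temperature with biotinylated H3(1-18)K9me3 peptide (50 nM) in PBS pH 7.4, 0.01% Tween-20, then compound added for 30 min. AlphaScreen streptavidin donor/nickel chelate acceptor beads (10 ug/mL final), 30 min dark, luminescence read.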
Hits are given with their value; . = inactive; ? = inconclusive; / = not tested or not shown; ! = not active in a repeat; [ ] = another dose, or the depositor's remark. An excerpt weighted towards active compounds, which were near 12% of everything screened. The call rests on the fitted dose curve; in most records, active means well fitted curve in the direction sought with a large enough effect; inconclusive means small, poorly fitted or top-dose-only effect, or another doubt; inactive means no such curve, though single readings can be large; an effect the other way counts as inactive or inconclusive.

SMILES	L3MBTL1 inh	G9a inh	BAZ2B block	JMJD2A Tudor inh	Sfp inh	HP1b binding inh
COC(=O)C1=C(C(=O)OC)[C@@H]2N(C)c3ccc(OC)cc3[C@@]23C[C@@H](C(=O)OC)N(C(=O)C2CCC2)C3=N1	/	?	11µM	25µM	.	?
COc1ccc2ccccc2c1CN1CCN(Cc2ccccc2)CC1	.	?	?	.	.	.
NC(=O)[C@@H]1CCCCNc2c(F)cc([N+](=O)[O-])cc2C(=O)N[C@@H](CCCN=C(N)N)C(=O)NCC(=O)N1	.	.	.	.	.	.
CCc1cc2c(=O)c(-c3nc4ccccc4n3C)c(COCC(=O)O)oc2cc1O	.	.	?	?	.	.
Cc1ccc(Cn2c(=O)n(Cc3ccco3)c(=O)c3sc4ccccc4c32)cc1	/	.	.	.	/	.
O=C(/C=C/c1ccccc1)c1cc(Br)ccc(=O)c1O	/	12.6µM	44.7µM	56.2µM	15.8µM	?
COc1ccc(-c2cnc(C)o2)cc1S(=O)(=O)Nc1ccc(C)c(N(C)C)c1	/	?	50µM	?	/	.
O=C(NCCc1ccccc1)C(=O)NCC(c1cccs1)S(=O)(=O)c1cccs1 (stereo not drawn)	/	?	.	.	/	.
C/C(=N/NC(=O)c1sc(NS(=O)(=O)c2ccccc2)nc1C)c1sc(N)nc1C	/	50µM	?	?	.	.
CCCCCCCCn1c2c(c(=N)c3ccccc31)CCC2	.	.	.	.	.	.
COc1cc(OC)c(C2Nc3cccc4cccc(c34)N2)c(OC)c1	/	28µM	35µM	50µM	.	?
C/C=C/Cn1c(Br)nc2c1c(=O)n(C)c(=O)n2C	/	.[12.7 µM]	.	.	.	.
CCOc1ccc(CN2CCN(CC3=Cc4cccc(OC)c4OC3)CC2CCO)cc1 (stereo not drawn)	.	.[12.7 µM]	.	.	.	.
COc1ccc(-c2cc(C(=O)Oc3cccc(C)c3)c3ccccc3n2)cc1	/	.	.	.	/	.
O=C(NCCc1c[nH]c2ccccc12)[C@@H]1C[C@H]1[C@@H](NP(=O)(c1ccccc1)c1ccccc1)c1ccccc1	.	79µM	?	/	.	/
COc1ccc(C(=O)c2oc3ccccc3c2NC(=O)c2nc(SC)ncc2Cl)cc1Cl	/	.	.	.	/	.
O=C(CSc1ncn[nH]1)OCN1C(=O)c2ccccc2C1=O	.	35.5µM	.	.	.	.
Cc1cccc(-c2nc(C#N)c(NCc3ccco3)o2)c1	?	45µM	50µM	.	.	.
FC(F)(F)c1ccccc1-c1cncnc1NCCN1CCOCC1	/	.[0.501 µM]	/	/	.	/
COc1ccc(C2=NS(=O)(=O)N(C)C(C(=O)N(C)Cc3ccccc3)=C2)cc1OC	.	14.1µM!	.	5.01µM!	.	.
COc1cc(CNCc2ccccn2)ccc1OCC(N)=O	?	2.2µM	14µM	50µM	89µM	.
COc1cccc(NC(=O)N2CCCC2C(=O)NC23CC4CC(CC(C4)C2)C3)c1 (stereo not drawn)	/	.	.	.	.	.
NC(=O)c1cccnc1Oc1cccc(Cl)c1	/	.[12.7 µM]	.	20µM	.	?
COc1cc2c(cc1OC)CN(c1nc(CN3CCOCC3)nc3sc4c(c13)CCC(C)C4)CC2 (stereo not drawn)	?	14µM	32µM	25µM	.	?
CCOC(=O)c1[nH]c2ccc(Br)cc2c1NC(=O)CCN1CCCC(C)(C)C1	.	8.9µM	.	.	.	.
SMILES	L3MBTL1 inh	G9a inh	BAZ2B block	JMJD2A Tudor inh	Sfp inh	HP1b binding inh
Nc1cccnc1Sc1ccc([N+](=O)[O-])cn1	.	1µM	.	1.58µM	?	.
O=C1CN(C(=O)COC(=O)c2cccs2)c2ccccc2N1	.	.[2.33 µM]	.	.	/	.
CC1(C)CNC(=O)c2sc(NC(=O)CN3CCOCC3)nc2C1	.	.	.	20µM	.	.
COc1cc(CN2CCCCCC2)cc(Br)c1O	.	?	70.8µM	22.4µM	.	?
Cc1ccc(NC(=O)/C=C/c2ccc(C)o2)c(C)c1	/	11µM	79µM	?	/	?
C/C(=N\Nc1nncc2ccccc12)c1ccc(OCC(=O)N(C)C)cc1	/	44.7µM	?	.	50.1µM	.
Cc1ccc(C(=O)Nc2ccccc2C(=O)NCc2ccco2)cc1S(=O)(=O)N1CCCCC1	.	15.8µM	.	?	.	.
NC(=O)c1ccccc1NC(=O)CCc1ccccc1	.	.	.	.	.	.
N#Cc1ccccc1OCC(=O)Nc1ccc(N2CCOCC2)cc1N1CCOCC1	.	.[12.7 µM]	.	.	/	.
COc1ccc(OC)c(NC(=O)COC(=O)CCc2nc3ccccc3c(=O)[nH]2)c1	.	/	/	.	/	.
CC(C)CN1CN(S(=O)(=O)c2cccs2)c2nc3ccccc3nc21	.	45µM	.	/	.	/
CCc1nnc(N/N=C/c2cccs2)n1N	.	50µM	.	.	?	.
CCCCn1c2ccc(C)cc2c2nnc(SCCN3CCCCC3)nc21	/	?	.	.	.	.
CCCNC(=O)c1ccc(C2SCC(=O)N2CCc2ccccc2)cc1 (stereo not drawn)	.	45µM	.	.	.	.
O=C(NCCCCCCNC(=O)ON=C1CCCCC1)ON=C1CCCCC1	/	.	/	/	.	/
CC1(C)Cc2c(sc(N)c2C#N)C(C)(C)N1	.	/	.	.	18µM	.
Cc1nnc(N/N=C/c2cccc(C(F)(F)F)c2)n1N	/	.	?	.	.	.
Cc1ccc(-n2cc(C(=O)Oc3ccc(F)cc3)c3ccccc3c2=O)cc1	/	.	.	.	/	.
CC(=O)Nc1cccc(-c2csc(Nc3ccc(C)cn3)n2)c1	.	?	?	?	.	.
COc1ccc(NC(=O)NCCCN2CCCC2=O)cc1	.	?	.	.	.	.
COc1cccc(CN2CCN(C(=O)CC(C)C)CC2)c1	.	17.8µM	56.2µM	5.62µM	.	.
COC(=O)c1ccc(-n2c(C)cc(/C=N/n3cnnc3)c2C)cc1	.	56µM	?	.[11.4 µM]	.	.
COc1ccc(C(C#N)N2CCC(c3ccccc3)=N2)cc1 (stereo not drawn)	/	35µM	.	.	.	.
O=C(NC(=S)Nc1cccnc1)c1ccccc1	/	79µM	.	.	79µM	.
O=C(CCCc1ccccc1)NC1CC(=O)N(c2ccc(F)cc2)C1 (stereo not drawn)	/	.	.	.	/	.
Cc1ccc2c(c1C)-c1c(ccc(C)c1C)C(=O)C2=O	/	/	/	50µM	/	16µM
CCc1nc2ccc(Cc3ccc4nc(CC)[nH]c4c3)cc2[nH]1	/	44.7µM	.	.	.	.
